Experimental data as given in ChEMBL document CHEMBL3988442, “University of Dundee, Small-Polar-MMV Screening Library” (2021).
For some assays here: Entries with a potency or affinity are not part of this list.

Experiments:
Parameters in all cases: scale not given: direction of the effect not stated beside the values
[1] = molecular target: Protein translocase subunit SecA (Escherichia coli (strain K12)) (UniProt P10408); assay: Assay to Identify E. coli SecA ATPase Inhibitors; type: functional; details: 30 µM
[2] = molecular target: T1, Ubiquitin-activating enzyme e1, putative (Leishmania donovani (strain BPK282A1)) (UniProt E9BSI1); assay: Leishmania donovani Ubiquitin Activating Enzyme (LdE1); type: functional; details: 30 µM
T1 sequence (whole entry): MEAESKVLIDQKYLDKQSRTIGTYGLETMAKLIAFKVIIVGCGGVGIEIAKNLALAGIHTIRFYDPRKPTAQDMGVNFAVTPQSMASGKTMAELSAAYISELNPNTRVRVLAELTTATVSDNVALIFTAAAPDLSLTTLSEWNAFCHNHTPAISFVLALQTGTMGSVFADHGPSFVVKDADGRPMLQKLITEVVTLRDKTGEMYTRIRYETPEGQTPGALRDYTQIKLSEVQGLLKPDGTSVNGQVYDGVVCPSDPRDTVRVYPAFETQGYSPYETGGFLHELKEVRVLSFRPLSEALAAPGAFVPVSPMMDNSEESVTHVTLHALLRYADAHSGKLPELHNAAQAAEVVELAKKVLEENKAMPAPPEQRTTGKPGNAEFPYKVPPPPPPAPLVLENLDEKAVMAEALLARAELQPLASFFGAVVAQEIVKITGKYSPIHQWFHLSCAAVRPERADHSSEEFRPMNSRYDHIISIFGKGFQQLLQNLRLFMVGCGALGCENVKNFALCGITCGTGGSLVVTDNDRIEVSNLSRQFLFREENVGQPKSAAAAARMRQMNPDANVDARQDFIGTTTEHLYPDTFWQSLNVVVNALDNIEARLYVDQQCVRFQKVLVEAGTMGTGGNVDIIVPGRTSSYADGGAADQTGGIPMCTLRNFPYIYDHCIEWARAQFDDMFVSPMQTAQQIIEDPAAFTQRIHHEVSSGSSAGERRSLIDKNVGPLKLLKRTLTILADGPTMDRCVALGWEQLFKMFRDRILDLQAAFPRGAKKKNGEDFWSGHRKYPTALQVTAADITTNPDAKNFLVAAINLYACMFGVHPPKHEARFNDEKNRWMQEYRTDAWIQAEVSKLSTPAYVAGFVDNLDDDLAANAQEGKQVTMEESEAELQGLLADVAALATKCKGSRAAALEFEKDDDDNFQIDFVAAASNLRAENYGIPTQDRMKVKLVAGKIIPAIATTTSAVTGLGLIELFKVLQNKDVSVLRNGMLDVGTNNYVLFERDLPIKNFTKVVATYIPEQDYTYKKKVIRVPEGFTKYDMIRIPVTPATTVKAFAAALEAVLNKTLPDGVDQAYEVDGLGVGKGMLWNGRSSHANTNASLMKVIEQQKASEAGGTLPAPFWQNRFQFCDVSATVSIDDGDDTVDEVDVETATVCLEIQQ

[3] = molecular target: AMP-activated protein kinase, AMPK (Homo sapiens) (UniProt P54646+O43741+P54619+Q9UGJ0+Q9Y478+Q13131+Q9UGI9); assay: AMP-dependent Kinase enzyme assay. An in vitro enzyme assay that detects ADP turnover that is directly proportional to AMPK activity. This uses naive AMPK that is activated during the assay with MK-8722; type: functional; details: 30 µM
[4] = molecular target: Sialic acid-binding Ig-like lectin 9 (Homo sapiens) (UniProt Q9Y336); assay: Hs-Siglec9 ALPHAscreen SOP 20170721; details: 10 µM
Trypanosoma cruzi = assay: Trypanosoma cruzi phosphomannomutase and mannose-1-phosphate guanylyltransferase assay; type: functional; details: 10 µM
[5] = molecular target: T2, Arginase-2, mitochondrial (Homo sapiens) (UniProt P78540); assay: in vitro enzyme assay to detect the production of urea directly proportional to the activity of Arginase II; type: functional; details: 33.3 µM; also: in the data most compounds retested in dose-response had high values
T2 sequence (whole entry): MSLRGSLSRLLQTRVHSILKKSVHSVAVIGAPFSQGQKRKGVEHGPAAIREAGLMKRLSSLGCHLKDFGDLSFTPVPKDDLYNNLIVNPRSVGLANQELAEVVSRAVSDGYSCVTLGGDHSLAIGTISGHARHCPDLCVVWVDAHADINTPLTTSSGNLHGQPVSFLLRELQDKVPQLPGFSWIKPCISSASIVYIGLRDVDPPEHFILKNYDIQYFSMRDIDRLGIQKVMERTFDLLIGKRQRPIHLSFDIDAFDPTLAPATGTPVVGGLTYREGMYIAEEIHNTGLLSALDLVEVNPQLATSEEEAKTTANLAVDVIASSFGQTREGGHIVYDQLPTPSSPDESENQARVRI

[6] = molecular target: T3, Proteasome subunit beta (Trypanosoma cruzi) (UniProt O96673); assay: Trypanosoma cruzi proteasome chymotrypsin-like activity (TcProtChymo) assay.; also: in the data most compounds retested in dose-response had high values; type: functional; details: 9.37 µM
T3 sequence (whole entry): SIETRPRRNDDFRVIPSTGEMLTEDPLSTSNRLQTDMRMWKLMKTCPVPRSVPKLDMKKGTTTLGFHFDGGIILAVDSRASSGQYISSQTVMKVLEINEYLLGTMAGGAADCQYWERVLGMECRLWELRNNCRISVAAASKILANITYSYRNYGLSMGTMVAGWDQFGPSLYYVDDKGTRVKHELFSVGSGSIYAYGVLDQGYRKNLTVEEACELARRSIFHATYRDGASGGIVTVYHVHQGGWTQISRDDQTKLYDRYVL

Homo sapiens = organism: Homo sapiens; assay: To identify inhibition of the IFN signalling (Jak-Stat) pathway via expression of an eGFP reporter gene under the control of an IFN-stimulated response element (ISRE) containing MxA promoter.; type: functional; details: 30 µM
[7] = molecular target: T4, Tyrosyl-tRNA synthetase, putative (Trypanosoma cruzi (strain CL Brener)) (UniProt Q4DSP6); assay: Trypanosoma cruzi tyrosyl tRNA synthetase (TcYRS) _High Tyrosine SOP; type: functional; details: 30 µM; also: in the data most compounds retested in dose-response had high values
T4 sequence (whole entry): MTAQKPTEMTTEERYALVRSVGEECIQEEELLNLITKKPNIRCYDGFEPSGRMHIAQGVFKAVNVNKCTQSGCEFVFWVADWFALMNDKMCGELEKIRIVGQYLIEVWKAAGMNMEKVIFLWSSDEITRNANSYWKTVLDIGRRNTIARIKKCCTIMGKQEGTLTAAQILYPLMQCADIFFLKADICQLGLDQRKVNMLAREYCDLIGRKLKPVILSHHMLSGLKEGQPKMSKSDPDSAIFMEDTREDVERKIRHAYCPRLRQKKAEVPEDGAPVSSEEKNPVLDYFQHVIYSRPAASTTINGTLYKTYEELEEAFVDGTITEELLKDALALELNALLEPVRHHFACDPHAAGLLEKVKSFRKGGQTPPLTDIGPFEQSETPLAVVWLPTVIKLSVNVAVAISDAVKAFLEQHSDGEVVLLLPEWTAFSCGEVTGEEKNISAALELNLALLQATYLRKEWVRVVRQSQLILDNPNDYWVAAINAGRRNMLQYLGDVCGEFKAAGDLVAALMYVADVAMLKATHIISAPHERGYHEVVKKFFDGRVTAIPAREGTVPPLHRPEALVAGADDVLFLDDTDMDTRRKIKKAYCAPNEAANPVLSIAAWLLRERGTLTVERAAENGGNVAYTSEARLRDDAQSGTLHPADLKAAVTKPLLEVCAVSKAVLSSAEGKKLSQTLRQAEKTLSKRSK

[8] = molecular target: T4, Tyrosyl-tRNA synthetase, putative (Trypanosoma cruzi (strain CL Brener)); assay: Trypanosoma cruzi tyrosyl tRNA synthetase (TcYRS) SOP; type: functional; details: 30 µM
[9] = molecular target: Chromo domain-containing protein 1 (Saccharomyces cerevisiae (strain ATCC 204508 / S288c) (Baker's yeast)) (UniProt P32657); assay: ScCHD-1 Enzyme Inhibition Assay; type: functional; details: 30 µM; also: in the data most compounds retested in dose-response had high values
Sequence of Chromo domain-containing protein 1 (Saccharomyces cerevisiae (strain ATCC 204508 / S288c) (Baker's yeast)) (P32657 whole entry, the tested form may be a part): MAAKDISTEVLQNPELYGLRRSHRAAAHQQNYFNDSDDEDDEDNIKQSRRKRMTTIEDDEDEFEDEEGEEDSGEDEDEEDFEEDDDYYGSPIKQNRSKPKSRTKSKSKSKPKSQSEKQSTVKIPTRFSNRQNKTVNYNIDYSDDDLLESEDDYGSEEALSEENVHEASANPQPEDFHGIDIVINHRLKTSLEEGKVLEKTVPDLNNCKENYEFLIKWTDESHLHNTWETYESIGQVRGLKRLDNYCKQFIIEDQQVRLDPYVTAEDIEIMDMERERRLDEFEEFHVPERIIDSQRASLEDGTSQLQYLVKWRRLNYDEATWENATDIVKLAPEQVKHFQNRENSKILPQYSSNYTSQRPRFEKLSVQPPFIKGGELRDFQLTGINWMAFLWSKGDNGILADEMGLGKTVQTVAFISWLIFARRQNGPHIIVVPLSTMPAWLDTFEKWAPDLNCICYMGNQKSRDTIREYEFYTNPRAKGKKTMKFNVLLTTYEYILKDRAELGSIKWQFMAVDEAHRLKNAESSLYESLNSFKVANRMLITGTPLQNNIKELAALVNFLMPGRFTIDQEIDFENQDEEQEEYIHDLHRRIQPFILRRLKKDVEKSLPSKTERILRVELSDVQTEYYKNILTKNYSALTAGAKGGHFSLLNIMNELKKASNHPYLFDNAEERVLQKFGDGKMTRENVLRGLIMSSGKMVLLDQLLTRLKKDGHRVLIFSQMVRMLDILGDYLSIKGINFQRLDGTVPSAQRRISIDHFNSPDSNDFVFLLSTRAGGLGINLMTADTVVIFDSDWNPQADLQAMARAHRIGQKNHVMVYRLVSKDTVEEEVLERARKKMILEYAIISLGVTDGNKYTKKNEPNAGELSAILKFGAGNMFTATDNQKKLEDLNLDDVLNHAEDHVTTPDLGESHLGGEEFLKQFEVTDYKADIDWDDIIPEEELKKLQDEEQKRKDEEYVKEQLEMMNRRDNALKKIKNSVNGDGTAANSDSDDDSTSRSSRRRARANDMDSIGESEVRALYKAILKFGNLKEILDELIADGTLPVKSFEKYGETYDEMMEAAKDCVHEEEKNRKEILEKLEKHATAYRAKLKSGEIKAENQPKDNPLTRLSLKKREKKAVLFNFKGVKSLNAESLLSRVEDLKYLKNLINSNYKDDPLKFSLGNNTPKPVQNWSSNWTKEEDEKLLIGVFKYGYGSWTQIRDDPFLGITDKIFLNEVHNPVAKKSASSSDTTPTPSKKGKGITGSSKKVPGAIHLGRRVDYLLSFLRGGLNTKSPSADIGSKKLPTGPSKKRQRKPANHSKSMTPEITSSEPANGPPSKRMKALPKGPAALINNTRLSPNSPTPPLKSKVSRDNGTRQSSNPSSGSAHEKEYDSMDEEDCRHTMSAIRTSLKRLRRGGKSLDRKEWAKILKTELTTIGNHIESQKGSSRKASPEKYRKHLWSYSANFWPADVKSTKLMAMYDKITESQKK

Sequence of Sialic acid-binding Ig-like lectin 9 (Homo sapiens) (Q9Y336 whole entry): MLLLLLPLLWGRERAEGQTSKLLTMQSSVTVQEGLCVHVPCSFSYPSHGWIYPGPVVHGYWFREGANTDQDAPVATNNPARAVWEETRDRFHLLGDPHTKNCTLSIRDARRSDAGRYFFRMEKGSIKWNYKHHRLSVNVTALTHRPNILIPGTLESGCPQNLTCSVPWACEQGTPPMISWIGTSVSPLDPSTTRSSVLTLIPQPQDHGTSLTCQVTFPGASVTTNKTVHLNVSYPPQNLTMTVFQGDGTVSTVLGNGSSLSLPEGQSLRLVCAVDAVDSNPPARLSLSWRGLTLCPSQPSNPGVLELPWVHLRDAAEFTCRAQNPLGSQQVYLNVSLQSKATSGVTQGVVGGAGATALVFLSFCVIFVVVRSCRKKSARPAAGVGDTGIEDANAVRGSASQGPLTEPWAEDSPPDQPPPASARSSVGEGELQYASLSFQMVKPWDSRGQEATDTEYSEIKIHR
Sequence of Protein translocase subunit SecA (Escherichia coli (strain K12)) (P10408 whole entry): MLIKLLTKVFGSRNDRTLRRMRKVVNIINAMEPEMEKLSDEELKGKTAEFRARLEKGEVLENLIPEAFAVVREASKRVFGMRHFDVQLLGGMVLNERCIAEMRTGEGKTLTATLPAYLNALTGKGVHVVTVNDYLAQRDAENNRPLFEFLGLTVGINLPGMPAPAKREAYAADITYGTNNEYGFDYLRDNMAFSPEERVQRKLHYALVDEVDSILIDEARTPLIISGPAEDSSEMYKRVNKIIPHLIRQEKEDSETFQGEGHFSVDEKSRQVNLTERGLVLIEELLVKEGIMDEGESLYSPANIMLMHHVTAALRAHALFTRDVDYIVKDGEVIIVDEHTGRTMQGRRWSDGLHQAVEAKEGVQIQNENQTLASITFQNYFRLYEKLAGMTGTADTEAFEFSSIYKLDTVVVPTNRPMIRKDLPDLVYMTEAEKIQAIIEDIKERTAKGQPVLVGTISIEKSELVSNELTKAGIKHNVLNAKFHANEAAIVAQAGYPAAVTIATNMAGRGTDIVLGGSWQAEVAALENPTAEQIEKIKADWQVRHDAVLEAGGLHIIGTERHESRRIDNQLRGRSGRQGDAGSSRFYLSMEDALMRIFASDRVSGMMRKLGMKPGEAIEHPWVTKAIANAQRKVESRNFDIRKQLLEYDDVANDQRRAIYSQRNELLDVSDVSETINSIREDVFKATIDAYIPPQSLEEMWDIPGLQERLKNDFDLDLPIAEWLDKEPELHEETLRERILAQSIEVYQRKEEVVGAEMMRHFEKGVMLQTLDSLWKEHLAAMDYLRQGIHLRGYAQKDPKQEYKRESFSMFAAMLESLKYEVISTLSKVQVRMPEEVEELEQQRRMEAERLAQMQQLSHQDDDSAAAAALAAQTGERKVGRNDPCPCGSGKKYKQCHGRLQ

SMILES | Percent Effect [1] [%] | Percent Effect [2] [%] | Percent Effect [3] [%] | Percent Effect [4] [%] | Percent Effect (Trypanosoma cruzi) [%] | Percent Effect [5] [%] | Percent Effect [6] [%] | Percent Effect (Homo sapiens) [%] | Percent Effect [7] [%] | Percent Effect [8] [%] | Percent Effect [9] [%]
Cc1ccc([C@]2(O)CC[C@H]3CN(Cc4cc(C)c(O)c(C)c4)C[C@H]32)nc1 | -2.94 | 6.76 | 23.7 | 8.26 | -2.37 | -5.34 | 8.58 | 11.6 | 0 | 6.49 | -9.68
CCc1c(C(=O)N2CCN(c3ncccn3)CC2)cnn1C(C)(C)C | -1.49 | 21.1 | -5.24 | 0.163 | 0.0934 | 1.44 | 13.3 | 9.72 | 4.43 | 18.5 | -8.38
Cn1cc(NC(=O)Cn2c(CS(C)(=O)=O)nc3ccccc32)cn1 | -2.27 | 7.89 | 3.88 | 2.76 | 0.0974 | -1.18 | 12.6 | -13.6 | 3.19 | 13 | -3.67
CCCNC(=O)N1CCC(Oc2cc(C)ccc2F)(C(=O)O)CC1 | -2.42 | 9.72 | -3.19 | 22.9 | 6.9 | 24.3 | 1.75 | -5.25 | -1.05 | 10.3 | -1.57
O=C(Cc1ccc2c(c1)CCO2)N1CCN(c2cnccn2)CC1 | -4.64 | -7.89 | 2.2 | -0.444 | 9.59 | -1.53 | 0.167 | 5.16 | 3.43 | 7.32 | -12.2
Cc1cc(N2CCCC2c2cnccn2)ncn1 (stereo unspecified) | -2.62 | 6.76 | 8.11 | 0.00484 | -2.37 | 0.696 | 7.02 | 5.1 | 8.6 | 14.3 | -2.99
Cc1cc(C)n(CC2CCCN2C(=O)c2cnn(C)c2C2CC2)n1 (stereo unspecified) | -0.918 | 2.7 | 11.2 | 10.3 | 0.65 | -0.554 | 0.718 | 9.84 | 2.97 | 1.22 | 10.5
CSc1ccccc1CN1CCn2nc(CNC(C)=O)cc2C1 | 0.00499 | 11 | 1.85 | 8.13 | 2.35 | 18.2 | 18.6 | 15.7 | 6.45 | 20 | -3.35
CC(=O)N(Cc1noc(C2CC2)n1)C1CCN(Cc2nccn2C)C1 (stereo unspecified) | -1.42 | 16.2 | -8.4 | -4.39 | -6.22 | -4.25 | 11.1 | 11.5 | 3.96 | 18.3 | -5.65
COc1ncccc1C(=O)N1CC[C@H]2C[C@@H](C)O[C@@H]2C1 | -0.702 | 17.3 | 0.286 | -4.21 | -0.589 | -6.51 | 15.5 | -1.15 | 3.17 | 10.3 | -9.15
CN(Cc1ccccc1)C1(C(=O)O)Cc2ccccc2C1 | -3.87 | 2.67 | -2.42 | 1.78 | -3.6 | 3.12 | 12.9 | 5.79 | 2.73 | 8.64 | -5.27
O=C(c1ccco1)N1CCCC(c2cc(C(F)F)n3ncnc3n2)C1 (stereo unspecified) | -1.42 | 4.05 | 9.33 | 28.2 | -8.5 | 3.02 | 3.9 | 7.52 | 0 | 3.9 | 3.66
CN(C)CCN1CCOCC2(C1)CN(Cc1ccsc1)CCO2 (stereo unspecified) | -4.22 | 5.33 | 14.3 | 0.643 | -2.56 | 4.89 | 4.67 | -0.367 | 4.25 | 8.97 | -3.51
Cc1cc(NC(=O)CCN2CCCC2Cn2cncn2)no1 (stereo unspecified) | -6.97 | 8.86 | 1.01 | 2.13 | -0.718 | -2.8 | 14.9 | 2.3 | 4.17 | 10.1 | -27.3
CN1CCN(C(=O)[C@H]2C[C@@H]3CCN(c4ncc(F)cn4)C[C@@H]3O2)CC1 | 1.76 | 8 | 10 | 14.4 | -2.51 | -53.2 | 10.3 | 7.21 | 0 | 17.5 | -8.06
OCc1ccc(Cl)c(NCc2cccnc2)c1 | -4.1 | 0 | -0.207 | -4.73 | -1.85 | 2.37 | 2.01 | -2.65 | 0 | -5.2 | -6.29
